Drawing on PubChem BioAssay, this text covers composite z-score, z-score and composite Z-score for 6 compounds.

Assay [1] relates to Human papillomavirus type 1a protein E7 (residues 44-93). As to the kind of experiment: small molecules binding HPV E7 44-93 – biochemical, small-molecule microarray, residues 44-93, 635 nm fluorescence, primary screen (AID 1108).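 Further: E7 fragment applied at 1 µg/mL in TBST for 1 h at 4 C; score combines spot fluorescence with its signal to noise ratio.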 The settings on record: fluorescence 635 nm, higher = more signal.
Assay [2] in a line: hepatitis C replication reporter changes, two-sided – Huh7 cells, luciferase reporter, HCV replication inhibitor project, primary screen (AID 1109).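 Further: huh7 hepatoma cells harbouring a luciferase neomycin HCV replicon reporter; luciferase luminescence as measure of HCV replicon replication; test concentration not given here.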 The settings on record: Huh7 HCV replicon luciferase reporter, 48 h; higher = more signal.
Assay [3] addresses Left-right determination factor 2 (Homo sapiens) (UniProt O00292). Briefly: small molecules binding LEFTY2 protein – biochemical, small-molecule microarray, 635 nm fluorescence scan, primary screen (AID 1110). The settings on record: higher = more signal.
For assay [4], the target named is Calmodulin-1 (Homo sapiens) (UniProt P0DP23). As to the kind of experiment: small molecules binding calmodulin-1 with EGTA – biochemical, small-molecule microarray, Cy5-labelled CALM1, profiling panel (AID 1111).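 Further: labelled calmodulin applied in Tris saline Tween buffer holding calcium plus EGTA and DTT.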 Particulars: Cy5-CALM1 binding fluorescence, higher = more signal.
Assay [5] shares this target. As to the kind of experiment: small molecules binding Ca-loaded calmodulin-1 – biochemical, small-molecule microarray, Cy5-labelled CALM1, plus calcium, artefact control for SMM control-protein annotation, profiling panel (AID 1112).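 Further: score merges spot fluorescence with signal to noise from triplicate slides.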 The settings on record: Cy5-CALM1 binding fluorescence, higher = more signal.
Assay [6] in a line: probe aWnt5a binding to arrayed compounds – biochemical, biotinylated probe, 635/667 nm fluorescence, primary screen (AID 1113).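 Further: score merges 667 nm fluorescence intensity with signal-to-noise per printed feature.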 The settings on record: small-molecule microarray, higher = more signal.
Assay [7] can be described thus: probe aShh binding to arrayed compounds – biochemical, biotinylated probe, 635/667 nm fluorescence, primary screen (AID 1114).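 Further: probe is biotin-labelled aShh protein from a stem cell growth factor screen; measures binding of labelled protein to compounds printed on the slide; score merges feature fluorescence at 667 nm with signal-to-noise.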 The settings on record: small-molecule microarray, higher = more signal.
Assay [8] is described as follows: probe aNog binding to arrayed compounds – biochemical, biotinylated probe, 635/667 nm fluorescence, primary screen (AID 1115).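 Further: probe is biotinylated aNog protein used at 0.15 µg/mL for 1 h at 4 C; z-score combines 667 nm fluorescence of each spot with its signal to noise.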 Particulars: small-molecule microarray, higher = more signal.
In assay [9] the target is Torsin-1A-interacting protein 1 (Homo sapiens) (UniProt Q5JTV8). As to the kind of experiment: compound microarray binding of lysate hLAP1 – cell lysate, small-molecule microarray, COS7 lysate, 635/667 nm fluorescence, primary screen (AID 1116). Particulars: 635 nm fluorescence, higher = more signal.
Chain of Torsin-1A-interacting protein 1 (Homo sapiens) (Q5JTV8 whole entry, looked up): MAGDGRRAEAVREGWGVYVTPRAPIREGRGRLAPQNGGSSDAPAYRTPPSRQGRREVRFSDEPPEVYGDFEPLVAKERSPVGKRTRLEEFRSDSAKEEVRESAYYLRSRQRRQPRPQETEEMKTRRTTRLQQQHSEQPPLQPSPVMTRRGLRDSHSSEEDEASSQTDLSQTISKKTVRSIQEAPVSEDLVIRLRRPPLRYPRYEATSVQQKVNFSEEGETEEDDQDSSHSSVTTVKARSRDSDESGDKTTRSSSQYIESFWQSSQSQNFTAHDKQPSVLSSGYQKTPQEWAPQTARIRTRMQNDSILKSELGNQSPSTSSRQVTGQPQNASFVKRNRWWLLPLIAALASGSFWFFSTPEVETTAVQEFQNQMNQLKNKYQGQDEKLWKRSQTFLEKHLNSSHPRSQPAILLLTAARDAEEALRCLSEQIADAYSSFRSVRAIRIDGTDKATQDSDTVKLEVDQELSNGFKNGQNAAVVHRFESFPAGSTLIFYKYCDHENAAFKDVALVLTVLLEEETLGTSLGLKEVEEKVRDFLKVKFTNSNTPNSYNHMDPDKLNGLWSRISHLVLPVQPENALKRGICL
Assay [10] concerns the target Alpha-bungarotoxin (Bungarus multicinctus) (UniProt P60615). Briefly: compounds binding labelled alpha-BTX control protein – biochemical, small-molecule microarray, Alexa647 label, 635/667 nm fluorescence, artefact control for SMM control protein annotation, profiling panel (AID 1117). The settings on record: alpha-BTX-A647 binding fluorescence, higher = more signal.
The target in assay [11] is Albumin (Bos taurus) (UniProt P02769). Briefly: compounds binding labelled BSA control protein – biochemical, small-molecule microarray, Alexa647 label, 635/667 nm fluorescence, artefact control for SMM control protein annotation, profiling panel (AID 1118).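 Further: score merges 667 nm emission intensity and signal-to-noise per printed compound spot.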 The settings on record: BSA-A647 binding, fluorescence 635 nm, higher = more signal.
Chain of Albumin (Bos taurus) (P02769 whole entry, looked up): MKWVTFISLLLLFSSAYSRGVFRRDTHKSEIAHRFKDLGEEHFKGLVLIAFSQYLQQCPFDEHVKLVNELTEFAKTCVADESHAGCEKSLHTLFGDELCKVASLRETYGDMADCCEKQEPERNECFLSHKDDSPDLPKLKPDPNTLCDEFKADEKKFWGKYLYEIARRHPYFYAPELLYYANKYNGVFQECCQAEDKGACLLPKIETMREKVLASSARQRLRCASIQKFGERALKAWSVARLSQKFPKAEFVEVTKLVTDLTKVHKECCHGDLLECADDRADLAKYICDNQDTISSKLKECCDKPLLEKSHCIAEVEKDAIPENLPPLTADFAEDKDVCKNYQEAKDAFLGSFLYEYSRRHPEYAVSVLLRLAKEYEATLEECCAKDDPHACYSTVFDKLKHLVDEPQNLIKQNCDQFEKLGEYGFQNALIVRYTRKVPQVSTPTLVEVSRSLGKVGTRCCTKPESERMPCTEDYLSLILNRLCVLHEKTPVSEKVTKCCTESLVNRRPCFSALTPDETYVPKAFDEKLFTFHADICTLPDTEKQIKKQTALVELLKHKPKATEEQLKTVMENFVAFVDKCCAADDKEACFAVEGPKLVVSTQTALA
A short description of assay [12]: probe aXIP binding to arrayed compounds – biochemical, NeuroSMM set, 635/667 nm fluorescence, primary screen (AID 1119).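 Further: probe is the protein aXip251-270 applied at 1 µg/mL to compound-printed slides; binding of probe to printed compounds measured as 667 nm fluorescence plus signal to noise.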 The settings on record: small-molecule microarray, higher = more signal, called active from +8 up or from −8 down.
A short description of assay [13]: probe aNOTCH3 binding on compound microarray – biochemical, small-molecule microarray, 635/667 nm fluorescence, primary screen (AID 1120).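 Further: probe is a biotin-tagged antibody raised against NOTCH3 rather than NOTCH3 protein; score merges spot fluorescence near 667 nm with spot signal to noise.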 Particulars: higher = more signal.
Assay [14] is described as follows: probe aNOTCH2 binding on compound microarray – biochemical, small-molecule microarray, 635/667 nm fluorescence, primary screen (AID 1121).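 Further: score merges feature fluorescence read at 667 nm with its signal to noise.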 The settings on record: higher = more signal.
For assay [15], the target named is Carbonic anhydrase 2 (Homo sapiens) (UniProt P00918). Briefly: compounds binding carbonic anhydrase 2 – biochemical, small-molecule microarray, Alexa647-labelled CAII, profiling panel (AID 1122). Particulars: CAII-A647 binding fluorescence, higher = more signal.
A short description of assay [16]: COS7 lysate on small-molecule microarray, probe aHis, 635 nm (AID 1123).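 Further: z-score combines 667nm fluorescence intensity with signal-to-noise per printed compound spot.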 The settings on record: COS7 cell lysate, fluorescence, higher = more signal.
Assay [17] is described as follows: probe aLAP1 signal on lysate-treated microarray – cell lysate, small-molecule microarray, COS7 lysate, primary screen (AID 1124).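 Further: lysate comes from COS7 cells expressing LAP1 and is applied at 0.3 µg/mL; score merges spot fluorescence near 667 nm with signal-to-noise over triplicate slides.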 The settings on record: probe aLAP1, fluorescence, higher = more signal.
Assay [18] has as its system Sam68 (KHDRBS1). As to the kind of experiment: compounds binding KHDRBS1 protein – biochemical, small-molecule microarray, 635 nm fluorescence, primary screen (AID 1125).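 Further: score merges 667 nm channel intensity with signal to noise over triplicate slides.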 The settings on record: higher = more signal.
Assay [19] relates to Chordin-like protein 2 (CHRDL2). Briefly: compounds binding chordin-like 2 – biochemical, small-molecule microarray, 635 nm fluorescence, primary screen (AID 1126).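 Further: printed compound slides probed with Chrdl2 protein at 4 µg/mL for 1 h at 4 C; score merges 667 nm emission intensity with signal to noise over three replicate slides.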 The settings on record: fluorescence 635 nm, higher = more signal.
Assay [20] concerns the target Concanavalin-A (Canavalia ensiformis) (UniProt P02866). Briefly: compounds binding concanavalin A lectin – biochemical, small-molecule microarray, Alexa647 label, 635 nm, artefact control for SMM control protein annotation, primary screen (AID 1127).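 Further: z combines 667 nm emission intensity with signal-to-noise across three replicate slides.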 Particulars: ConA-A647 binding fluorescence, higher = more signal.

Calls of active or inactive are those of the source.

Chain of Alpha-bungarotoxin (Bungarus multicinctus) (P60615 whole entry, looked up): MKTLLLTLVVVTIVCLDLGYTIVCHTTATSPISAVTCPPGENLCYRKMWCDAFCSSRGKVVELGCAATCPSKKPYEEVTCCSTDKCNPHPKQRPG
Chain of Concanavalin-A (Canavalia ensiformis) (P02866 whole entry, looked up): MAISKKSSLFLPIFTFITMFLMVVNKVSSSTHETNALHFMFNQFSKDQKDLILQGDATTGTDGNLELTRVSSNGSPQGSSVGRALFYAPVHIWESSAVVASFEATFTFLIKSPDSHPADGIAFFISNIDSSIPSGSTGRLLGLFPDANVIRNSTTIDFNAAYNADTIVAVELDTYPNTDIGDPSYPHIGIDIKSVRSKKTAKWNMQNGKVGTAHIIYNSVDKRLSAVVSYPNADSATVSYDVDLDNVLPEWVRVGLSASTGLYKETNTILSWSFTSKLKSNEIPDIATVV
Chain of Left-right determination factor 2 (Homo sapiens) (O00292 whole entry, looked up): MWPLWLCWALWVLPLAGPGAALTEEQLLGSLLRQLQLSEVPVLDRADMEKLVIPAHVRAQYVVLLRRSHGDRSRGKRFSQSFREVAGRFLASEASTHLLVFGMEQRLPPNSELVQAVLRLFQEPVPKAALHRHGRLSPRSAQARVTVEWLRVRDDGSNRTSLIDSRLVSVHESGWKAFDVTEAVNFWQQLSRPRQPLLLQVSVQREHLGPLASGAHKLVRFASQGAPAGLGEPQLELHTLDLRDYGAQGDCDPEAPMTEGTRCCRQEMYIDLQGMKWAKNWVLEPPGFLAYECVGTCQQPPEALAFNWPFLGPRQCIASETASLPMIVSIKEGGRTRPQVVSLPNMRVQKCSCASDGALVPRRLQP

On to `COC(=O)[C@@]1(Cc2ccc(OC)cc2)[C@H]2c3cc(C(=O)N(C)C)n(CCF)c3C[C@H]2CN1C(=O)c1ccccc1`, for which the composite z-score in assay [1] stood at 0.528; in [3], 0.216; in assay [4], 2.13; in assay [5] it was 1.02; in assay [6] it was 0.027; in assay [7], 0.675. For the same compound, the composite z-score was 1.82 in [8]; 1.01 in [9]; 1.79 in assay [10]; 1.01 in assay [11]; 0.292 in [13]; -0.0015 in assay [14]. The composite z-score in assay [15] is 0.793; in [16], 2.96; in assay [17], 0.721; in assay [18], 1.32; in [19] it was -0.499; in [20], 1.21. In [2], this compound came in with a z-score of -1.83. In addition, the composite Z-score in assay [12] is 1.22 (inactive).
In the case of `COC(=O)[C@@]1(Cc2ccc(OC)cc2)[C@H]2c3cc(C(=O)N4CCCC4)n(CCc4ccc(O)c(OC)c4)c3C[C@H]2CN1C(=O)c1ccccc1`, the composite z-score in assay [1] is 0.333; in [3], -0.448; in assay [4], 0.346; in assay [5], 0.225; in [6] it was 0.114; in assay [7] it was 0.03. Besides, the composite z-score in assay [8] was 1.03; in assay [9], 0.39; in [10], 0.184; in assay [11] it was 0.952; in [13] it was 0.23; in assay [14] it was 0.12. In addition, the composite z-score is 0.742 in assay [15]; 2.28 in [16]; 0.191 in assay [17]; -0.295 in assay [18]; -0.508 in assay [19]; 0.173 in [20]. For the same compound, in assay [2], the z-score was -0.917. In assay [12], the composite Z-score is 0.683 (inactive).
Consider `CC1CC/C=C\[C@H]2OC34C=CCN(Cc5ccccc5)C(=O)[C@H]3N(CCO)C(=O)[C@@H]4C2C(=O)O1` (stereo not given in full), for which the composite z-score was 0.442 in assay [1]; -0.51 in assay [3]; -0.556 in [4]; 0.0116 in [5]; 0.0597 in [6]; -0.0035 in [7]. Also, the composite z-score in assay [8] is 0.0169; in assay [9], 1.62; in assay [10], -0.4; in [11], -0.897; in assay [13], -0.0984; in assay [14], -0.154. Moreover, the composite z-score in assay [15] was 0.873; in assay [16], 0.368; in assay [17], 1.29; in [18], 0.386; in [19], -0.793; in assay [20], -0.315. In assay [2], this compound gave a z-score of -0.0892. Moreover, the composite Z-score in assay [12] is 0.461 (inactive).
On to `O=[N+]([O-])c1ccc(C[n+]2ccc(-c3ccc(CO)cc3)cc2)o1`, for which the composite z-score in assay [1] is 0.418; in assay [3], 0.187; in assay [4], -0.165; in assay [5] it was 0.451; in assay [6], -0.001; in assay [7], 0.172. The composite z-score is 0.327 in assay [8]; 1.12 in assay [9]; 1.49 in [10]; 0.904 in [11]; -0.0043 in [13]; -0.0485 in [14]. The composite z-score was found to be 0.885 in assay [15]; 1.13 in [16]; 1.2 in assay [17]; 0.649 in [18]; 0.768 in assay [19]; 0.648 in assay [20]. Besides, the z-score in assay [2] is 0.007. Moreover, the composite Z-score in assay [12] was 0.289 (inactive).
On to `CN(C)C(=O)[C@]1(Cc2ccccc2N=[N+]=[N-])N=C(c2ccc(OCCCO)cc2)O[C@@H]1c1ccccc1CN=[N+]=[N-]`, for which the composite z-score worked out at 1.42 in assay [1]; 0.234 in assay [3]; 0.668 in assay [4]; 0.271 in assay [5]; 0.0559 in assay [6]; 0.13 in assay [7]. In addition, the composite z-score in assay [8] was -0.488; in assay [9], 0.939; in assay [10], 0.564; in assay [11], 0.828; in [13], 0.473; in [14], -0.0349. For the same compound, the composite z-score in assay [15] is 0.684; in assay [16], 2.53; in assay [17], 0.635; in assay [18] it was 1.3; in assay [19] it was -0.21; in assay [20], 0.875. The same compound registered a z-score in [2] of -2.55. For the same compound, the composite Z-score in assay [12] is -0.136 (inactive).
Take `COCCCNC(=O)[C@@]1(Cc2ccccc2CN=[N+]=[N-])N=C(c2ccc(OCCCO)cc2)O[C@H]1c1ccccc1N=[N+]=[N-]`: the composite z-score in assay [1] was -0.0639; in assay [3], 0.0652; in [4], 1.56; in assay [5], 1; in assay [6] it was 0.0388; in [7], 0.291. Also, the composite z-score in assay [8] was -0.675; in assay [9], 0.785; in assay [10], 1.48; in [11], 0.778; in assay [13], 0.303; in assay [14], 0.168. Besides, the composite z-score in [15] was 0.421; in [16], 2.43; in assay [17] it was 0.656; in assay [18], 1.02; in [19], -0.379; in assay [20], 1.04. Also, the z-score in [2] is -2.3. For the same compound, in assay [12], the composite Z-score is 0.397 (inactive).
